MCF10A rerep: A quantitative high throughput screen for small molecules that induce DNA re-replication in MCF 10a normal breast cells; MCF 10A DNA re-replication, Hoechst nuclear intensity, 48 h; Potency, µM (titrated, usually from 46.1 µM), for the others: at the top dose activity, positive = re-replication, usual class: activators; hit rate 2.9% among 350,000; also: potency is read from the fitted curve at half-maximal effect; % of control where 0% means no effect; nearly all actives have a fitted effect of over 50% in size
Gal4-VP16 FLuc: VP16 counterscreen qHTS for inhibitors of ROR gamma transcriptional activity; Drosophila S2 Gal4-VP16 UAS-luciferase, luminescence, 20 h; Potency, µM (titrated, usually from 53.6 µM), for the others: at the highest dose activity, negative = inhibition, hits mostly inhibitors; hit rate 3.5% among 310,000; AID 2546, 2010;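 also: Gal4-VP16 expression switched on by copper sulfate through the metallothionein promoter; potency is read from the fitted curve at half-maximal effect; % is scaled to controls: 0 for no effect and ±100 for the full control effect; nearly all actives have a fitted effect of over 50% in size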
SW480 rerep: A quantitative high throughput screen for small molecules that induce DNA re-replication in SW480 colon adenocarcinoma cells; hit rate 1.8% among 340,000; SW480 DNA re-replication, Hoechst DNA content imaging, 48 h; AID 624297, 2012; Potency, µM (highest dose often 46.1 µM), inactives show top-dose re-replication activation, hits mostly activators; also: potency is read from the fitted curve at half-maximal effect; % of control where 0% means no effect; nearly all actives have a fitted effect of over 55% in size
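Hoechst fluorescence of nuclei (405 nm excitation, 500-530 nm emission) measured by plate-scanning imager after 48 hr compound exposure at 37 C; re-replication scored as increased number of nuclei with elevated intensity.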
BCR signal inh: qHTS Assay to Find Inhibitors of Chronic Active B-Cell Receptor Signaling | ABC-DLBCL IkBa-CBG/CBR reporter, luminescence ratio, 4 h | Potency, µM (series often up to 46.1 µM), inactives show top-dose activity change, negative = inhibition, usual class: inhibitors | hit rate 0.05% among 340,000 | AID 493014, 2011; active = well fitted inhibition curve with a large enough effect in the signal ratio, with a control signal flat, not every such curve was filed as active; inconclusive = small, poorly fitted or top-dose-only effect, or effect the other way, or a change in a side signal; the % refers to the signal ratio;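 also: potency is read from the fitted curve at half-maximal effect; plate controls were basal doxycycline-induced cells for no effect and cells given 10 µM MG132 for full effect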
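Cell line TMD8 (human ABC DLBCL), stably expressing tet-inducible CBG68-IkBa fusion and CBR; IMDM/0.5% FBS; cpd up to 46 uM; dox induction, 4 h, 37C/5% CO2; dual luminescence; green/red ratio; MG132 control.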
RORgamma inh: qHTS for inhibitors of ROR gamma transcriptional activity; Nuclear receptor ROR-gamma (Mus musculus), P51450; Drosophila S2 Gal4-RORgamma UAS-luciferase reporter, 20 h; Potency, µM (top dose mostly 53.6 µM), for inactives: at the highest dose activity change, negative = inhibition, most hits filed as inhibitors; hit rate 5.4% among 310,000; AID 2551, 2010; also: potency is read from the fitted curve at half-maximal effect; % is scaled to controls: 0 for no effect and ±100 for the full control effect; nearly all actives have a fitted effect of over 60% in size
Target sequence (P51450 whole entry, looked up, the tested form may be a part): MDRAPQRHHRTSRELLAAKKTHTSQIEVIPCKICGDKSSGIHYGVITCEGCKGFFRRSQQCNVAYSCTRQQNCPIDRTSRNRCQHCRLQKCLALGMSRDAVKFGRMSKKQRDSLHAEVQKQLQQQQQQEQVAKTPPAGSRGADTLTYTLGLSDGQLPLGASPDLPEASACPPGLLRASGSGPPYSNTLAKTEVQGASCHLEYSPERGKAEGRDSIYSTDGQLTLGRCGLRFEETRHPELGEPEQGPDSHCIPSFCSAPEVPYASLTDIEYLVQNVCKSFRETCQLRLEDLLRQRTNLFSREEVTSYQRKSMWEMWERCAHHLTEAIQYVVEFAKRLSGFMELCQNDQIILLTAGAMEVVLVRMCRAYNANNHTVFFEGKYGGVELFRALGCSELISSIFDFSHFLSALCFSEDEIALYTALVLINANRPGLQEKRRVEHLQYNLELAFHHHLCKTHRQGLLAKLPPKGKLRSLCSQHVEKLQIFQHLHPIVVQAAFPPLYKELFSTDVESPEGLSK
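A Gal4/UAS one-hybrid system in insect cells: metallothionein-promoter Gal4–ROR gamma fusion plus Photinus luciferase reporter. Copper sulfate 700 uM final, 20 hr ambient incubation, luminescent detection after 10 min with reagent.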
Giardia killer: Small Molecules that selectively kill Giardia lamblia: qHTS. activity change, % at 7.66 µM, hits read low. AID 540267, 2011. hit rate 0.15% among 340,000. Giardia lamblia trophozoite viability; in the data active = activity change below about -80%; inconclusive = between about -30% and that limit;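 also: parasites exposed to compound for two days anaerobically before the ATP read; % is scaled to controls: 0 for no effect and ±100 for the full control effect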
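ATP-content bioluminescence gauges trophozoite survival. Cells (100/well) receive compound and incubate anaerobically for 48 hrs at 37 deg C; detection reagent follows for 15-30 min at room temperature.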
* hit, by the source's call; ? = inconclusive; · = not tested or not shown; [ ] = another dose, or the depositor's remark. Rows were chosen to be rich in hits. Some 8.3% of all compounds tested hit in one or more screens of this group. Unless noted, calls follow the shape of the dose curve; as a rule, active = well fitted curve in the direction sought with a large enough effect; inconclusive = small, poorly fitted or top-dose-only effect, or another doubt; inactive = no such curve, though single readings can be large; an effect the other way counts as inactive or inconclusive.

SMILES	MCF10A rerep	Gal4-VP16 FLuc	SW480 rerep	BCR signal inh	RORgamma inh	Giardia killer
Cc1ccccc1NC(=O)C(Cl)=C(Cl)Cl	18.4µM*	-2.6%[10 µM]	?	?	-19.0%	17.4
Cc1n[nH]c(C)c1CCNCc1ccc(OCC(O)CN2CCCCC2)cc1 (stereo not drawn)	20.6%	0.1%	1.5%	2.8%	-4.0%	-10.3
CCCn1c(=O)c(C(=O)NNS(=O)(=O)c2ccc(Cl)cc2)c(O)c2ccccc21	14.6µM*	?	-3.5%	-4.0%	0.6%	-8.4
CCc1ccc(NC(=O)CSC2=Nc3ccccc3C3=NC(CCC(=O)NCCc4ccccc4)C(=O)N23)cc1 (stereo not drawn)	·	·	·	-17.0%	·	·
CC(NC(=S)Nc1ccc(OC(F)F)cc1OC(F)F)C(C)(C)C (stereo not drawn)	3.3%	15.8µM*	-4.6%	4.8%	7.94µM*	-4.2
CCCCC[C@H](O)/C=C/[C@@H]1[C@H](C/C=C\CCCC(=O)O)[C@@H](O)C[C@H]1O	·	6.7%	·	·	-14.7%	·
COc1ccc(-c2ccc(C#N)c(SCC(=O)OCc3ccccc3)n2)cc1OC	9.2µM*	-2.5%	?	?	25.8%	-7.6
C/C=C/c1ccc(OCC(=O)O)c(OC)c1	-1.7%	1.3%	3.7%	?	0.6%	-5.7
O=C(Nc1nc(-c2ccccc2)cs1)C1COc2ccccc2O1 (stereo not drawn)	1.6%	15.4%	-0.1%	?	25.1%	-12.0
C#CCCCO/N=C1/C[C@@H](O)[C@@H](O)[C@@H]2[C@@H]3C(=O)N(C(C)(C)C)C(=O)[C@H]3CC[C@@H]12	·	7.6%[10 µM]	·	·	-22.6%[10 µM]	·
O=C(NN=C1CCCC1)c1sc2ccccc2c1Cl	11.9%	?	3.3%	?	11.2µM*	5.2
FC(F)(F)c1ccc(NC(=S)NC2CCCCC2)cc1	7.6%	?	-4.5%	?	4.47µM*	4.5
CCOC(=O)C/C(N)=N/NC(=O)c1ccc(Cl)cc1Cl	-36.4%	?	?	-9.6%	7.94µM*	2.1
C(=N\N1CCN(C2c3ccccc3-c3ccccc32)CC1)/c1cccnc1	?	?	-6.3%	9.1%	-28.4%	-20.7
COc1cccc(N2CCN(C(=O)CCCCCNc3nc(=S)[nH]c4ccccc34)CC2)c1	28.3%	?	?	-13.9%	8.91µM*	10.3
COc1cc([C@@H]2c3cc4c(cc3[C@H](O)[C@H]3COC(=O)[C@@H]23)OCO4)cc(OC)c1OC	·	·	·	·	·	5.3
Cc1cccc(OCC(=O)OCC(=O)NCC2CCCO2)c1C (stereo not drawn)	-6.4%	·	-6.4%	1.4%	·	13.7
Cc1ccc(NC(=O)CN2C(=O)NC(C)(CC(C)C)C2=O)c(Br)c1 (stereo not drawn)	1.3%	·	-0.4%	0.1%	·	3.0
Cc1ccc(S(=O)(=O)c2cc3ccc(O)cc3oc2=O)cc1C	2.31µM*	-2.4%	2.31µM*	3.7%	6.4%	1.1
Cc1ccc(S(=O)(=O)N(CC(=O)Nc2ccccc2C(=O)O)c2cccc(Cl)c2C)cc1	16.4µM*	-8.4%	·	5.9%	6.1%	-10.1
N#Cc1ccc(S(=O)(=O)N2CCc3[nH]c4ccc(F)cc4c3C2)cc1	8.5%	1.0%	-105.7%	?	37.5%	1.3
Cc1cc(NC(=O)CSc2nc3ccccc3c(=O)n2C2CCCC2)no1	1.3µM*	-3.5%	1.3µM*	?	-0.2%	7.5
Cc1ccc(/C=c2/sc3n(c2=O)CCCN=3)o1	6.8%	?	0.8%	0.5%	7.08µM*	-6.0
COC(=O)c1cnn(-c2ccc(F)cc2F)c1/C=N/NC(=S)NC(C)(C)C	1.2%	?	-0.7%	-15.2%	1.26µM*	-16.6
CCCC[C@@H]1CNC(=S)N1CC1CCCCC1	17.5%	6.31µM*	?	-1.3%	1.41µM*	8.1
SMILES	MCF10A rerep	Gal4-VP16 FLuc	SW480 rerep	BCR signal inh	RORgamma inh	Giardia killer
COc1ccc(NC(C)C(=O)N/N=C/c2ccccc2OCc2cccc(Br)c2)cc1 (stereo not drawn)	?	13.8%	?	?	2.7%	0.2
O=C(CCN1CCOCC1)NCc1ccccc1	-0.2%	-13.8%	4.8%	-0.3%	-9.0%	-9.1
Cc1cccc(Cc2cnc(NC(=O)c3ccc(C)o3)s2)c1	2.59µM*	?	5.7%	17.2%	10µM*	4.4
CCc1nonc1NC(=O)c1oc2ccc(F)cc2c1C	0.3%	-2.4%	-42.5%	-0.8%	16.7%	-1.7
CCOC(=O)C1=C(N)N2C(=O)C(C)SC2=C(C(=O)OCC)C1c1ccccc1 (stereo not drawn)	-5.7%	12.6µM*	-0.9%	1.7%	?	8.6
CCOC(=O)C(C)/C(C)=N\Nc1ccc([N+](=O)[O-])cc1[N+](=O)[O-] (stereo not drawn)	1.0%	-23.8%	3.9%	10.2%	?	0.9
O=C(CCS(=O)(=O)c1ccccc1)N(CCCN1CCOCC1)c1nc2ccc(F)cc2s1	18.4µM*	·	-14.0%	?	·	-1.4
Cc1ccc(S(=O)(=O)N(C)C)cc1NC(=S)NC1CCCC(C)C1C (stereo not drawn)	?	5.01µM*	3.9%	-2.6%	3.98µM*	-17.6
O=C(COc1ccccc1Br)c1ccc(O)cc1O	-3.4%	?	3.1%	?	10µM*	-4.3
O=[N+]([O-])c1cccc(S(=O)(=O)N2CCN(c3ccccn3)CC2)c1	8.5%	2.9%	0.0%	2.2%	9.9%	3.7
CCc1cc2c(Nc3ccc(O)cc3)nc(C)nc2s1	3.5%	-11.3%	0.9%	?	12.6%	3.1
COc1cc(/C=N/n2cnnc2)ccc1OS(=O)(=O)c1ccccc1[N+](=O)[O-]	6.5%	-12.8%	0.6%	-4.7%	18.3%	-20.9
CCCN(CCC)S(=O)(=O)c1ccc(C(=O)Nc2nnc(COC)o2)cc1	0.9%	2.24µM*	0.0%	5.9%	0.562µM*	21.7
COc1cc(OC)cc(C(=O)NC(=S)N2CCCCCC2)c1	-3.7%	1.12µM*	-3.5%	5.2%	0.501µM*	2.8
CCn1c2ccccc2c2nnc(SCc3ccccc3)nc21	4.8%	?	-7.6%	?	?	3.8
CCN(C(=O)CN1C(=O)NC(c2ccccc2)(c2ccc(C)c(C)c2)C1=O)C1CCCCC1 (stereo not drawn)	?	·	?	11.4%	·	-18.8
CC(C)(C)NC(=O)c1ccc2c(c1)CCO2	0.1%	-7.7%	-14.1%	-2.4%	13.2%	4.7
O=C(NC(=S)Nc1ccccc1N1CCCC1)c1ccc(-c2cccc([N+](=O)[O-])c2)o1	4.2%	-22.9%	20.6µM*	6.1%	12.6%	2.8
